Measurements from PubChem BioAssay AID1159580 (chemical genetic matrix, 2015).
Screen size: about 5,500 compounds; about 2,000 (36%) were called active. Inconclusive results (about 18%) are left out. No stated cut-off is given here; in the data, active means normalized growth mostly below about 0.91 (no sharp cut-off); inconclusive means no clear call, values can overlap the other calls; inactive means mostly above about 0.92. The list shows a part of the results.

Assay: chemical genetic growth profiling, strain panel (AID 1159580);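 further: tested at 20 µM; growth read once vehicle control cultures reached saturation at 30 °C; 1 = growth at the plate median or of vehicle wells; lower values mean less growth of the strain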
Conditions: growth OD
[1] = S. cerevisiae deletion strains, locus YCL061C, strain MRC1, hits give low values
[2] = S. cerevisiae deletion strains, locus YJL187C, strain SWE1, hits give low values
[3] = S. cerevisiae deletion strains, locus YAL013W, strain DEP1, hits give low values
[4] = S. cerevisiae deletion strains, locus YBR229C, strain ROT2, hits give low values
[5] = S. cerevisiae deletion strains, locus YDL101C, strain DUN1, hits give low values
[6] = S. cerevisiae deletion strains, locus YDR150W, strain NUM1, hits give low values
[7] = S. cerevisiae deletion strains, locus YEL061C, strain CIN8, hits give low values
[8] = S. cerevisiae deletion strains, locus YGR078C, strain PAC10, hits give low values
[9] = S. cerevisiae deletion strains, locus YHR030C, strain SLT2, hits give low values
[10] = S. cerevisiae deletion strains, locus YHR087W, strain rtc3, hits give low values
[11] = S. cerevisiae deletion strains, locus YJR043C, strain POL32, hits give low values
[12] = S. cerevisiae deletion strains, locus YJR075W, strain HOC1, hits give low values
[13] = S. cerevisiae deletion strains, locus YKL190W, strain CNB1, hits give low values
[14] = S. cerevisiae deletion strains, locus YLR039C, strain RIC1, hits give low values
[15] = S. cerevisiae deletion strains, locus YLR058C, strain SHM2 (second series), hits give low values
[16] = S. cerevisiae deletion strains, locus YLR085C, strain ARP6, hits give low values
[17] = S. cerevisiae deletion strains, locus YLR262C, strain YPT6, hits give low values
[18] = S. cerevisiae deletion strains, locus YML094W, strain GIM5, hits give low values
[19] = S. cerevisiae deletion strains, locus YMR219W, strain ESC1, hits give low values
[20] = S. cerevisiae deletion strains, locus YMR263W, strain SAP30, hits give low values
[21] = S. cerevisiae deletion strains, locus YNL153C, strain GIM3, hits give low values
[22] = S. cerevisiae deletion strains, locus YNL298W, strain CLA4 (second series), hits give low values
[23] = S. cerevisiae deletion strains, locus YNL322C, strain KRE1, hits give low values
[24] = S. cerevisiae deletion strains, locus YNR030W, strain Alg12, hits give low values
[25] = S. cerevisiae deletion strains, locus YOL006C, strain TOP1, hits give low values
[26] = S. cerevisiae deletion strains, locus YPL055C, strain LGE1, hits give low values
[27] = S. cerevisiae deletion strains, locus YPL241C, strain CIN2, hits give low values
[28] = S. cerevisiae deletion strains, locus YPR135W, strain CTF4, hits give low values
[29] = S. cerevisiae strains, strain wild type, hits give low values

Measured: normalized growth

Cc1ccc(-c2nc3ccc(C)cn3c2CC(=O)N(C)C)cc1
inactive: S. cerevisiae deletion strains, locus YAL021C, strain ccr4, hits give low values 1.06 | S. cerevisiae deletion strains, locus YAL026C, strain drs2, hits give low values 1.01 | S. cerevisiae deletion strains, locus YAL030W, strain snc1, hits give low values 1.02 | S. cerevisiae deletion strains, locus YBL061C, strain skt5, hits give low values 0.998 | S. cerevisiae deletion strains, locus YBR009C, strain hhf1, hits give low values 1.02 | S. cerevisiae deletion strains, locus YBR023C, strain chs3, hits give low values 0.989 | S. cerevisiae deletion strains, locus YBR171W, strain sec66, hits give low values 1.04 | S. cerevisiae deletion strains, locus YBR231C, strain swc5, hits give low values 0.966 | S. cerevisiae deletion strains, locus YBR279W, strain paf1, hits give low values 0.993 | S. cerevisiae deletion strains, locus YCL011C, strain gbp2, hits give low values 1.01 | S. cerevisiae deletion strains, locus YCL016C, strain dcc1, hits give low values 0.987 | [1] 1.02 | S. cerevisiae deletion strains, locus YCL069W, strain vba3, hits give low values 1.02 | S. cerevisiae deletion strains, locus YCR088W, strain abp1, hits give low values 1.03 | S. cerevisiae deletion strains, locus YDL005C, strain med2, hits give low values 1.01 | S. cerevisiae deletion strains, locus YDL040C, strain nat1, hits give low values 1 | S. cerevisiae deletion strains, locus YDR001C, strain nth1, hits give low values 1.02 | S. cerevisiae deletion strains, locus YDR069C, strain doa4, hits give low values 1.01 | S. cerevisiae deletion strains, locus YDR137W, strain rgp1, hits give low values 1.05 | S. cerevisiae deletion strains, locus YDR159W, strain sac3, hits give low values 0.96 | S. cerevisiae deletion strains, locus YDR195W, strain ref2 1 | S. cerevisiae deletion strains, locus YDR297W, strain sur2, hits give low values 1 | S. cerevisiae deletion strains, locus YDR334W, strain swr1, hits give low values 1.02 | S. cerevisiae deletion strains, locus YDR335W, strain msn5, hits give low values 0.991 | S. cerevisiae deletion strains, locus YDR392W, strain spt3, hits give low values 0.939 | S. cerevisiae deletion strains, locus YEL003W, strain gim4, hits give low values 1.01 | S. cerevisiae deletion strains, locus YEL037C, strain rad23, hits give low values 1.01 | S. cerevisiae deletion strains, locus YEL061C, strain CIN8 (second series), hits give low values 1.01 | S. cerevisiae deletion strains, locus YER015W, strain faa2, hits give low values 1.02 | S. cerevisiae deletion strains, locus YER016W, strain bim1, hits give low values 1.01 | S. cerevisiae deletion strains, locus YER111C, strain swi4, hits give low values 1.03 | S. cerevisiae deletion strains, locus YER155C, strain BEM2 (second series), hits give low values 0.998 | S. cerevisiae deletion strains, locus YFR010W, strain ubp6, hits give low values 1.02 | S. cerevisiae deletion strains, locus YGL167C, strain pmr1, hits give low values 0.996 | S. cerevisiae deletion strains, locus YGL173C, strain kem1, hits give low values 1.01 | S. cerevisiae deletion strains, locus YGL227W, strain vid30, hits give low values 1.01 | S. cerevisiae deletion strains, locus YGL240W, strain doc1, hits give low values 1.09 | S. cerevisiae deletion strains, locus YGL253W, strain hxk2, hits give low values 0.999 | S. cerevisiae deletion strains, locus YHR013C, strain ard1, hits give low values 1.06 | S. cerevisiae deletion strains, locus YHR027C, strain rpn1, hits give low values 0.981 | S. cerevisiae deletion strains, locus YHR142W, strain chs7, hits give low values 1.03 | S. cerevisiae deletion strains, locus YJL092W, strain hpr5, hits give low values 1.02 | S. cerevisiae deletion strains, locus YJL095W, strain BCK1 (second series), hits give low values 1.01 | S. cerevisiae deletion strains, locus YJL115W, strain asf1, hits give low values 1.02 | S. cerevisiae deletion strains, locus YJL129C, strain trk1, hits give low values 1 | S. cerevisiae deletion strains, locus YJL154C, strain vps35, hits give low values 1.02 | S. cerevisiae deletion strains, locus YJL164C, strain tpk1, hits give low values 1.01 | S. cerevisiae deletion strains, locus YJL166W, strain qcr8, hits give low values 1.03 | [2] 1.01 | S. cerevisiae deletion strains, locus YKL160W, strain elf1, hits give low values 0.997 | S. cerevisiae deletion strains, locus YKR026C, strain gcn3, hits give low values 1.02 | S. cerevisiae deletion strains, locus YKR091W, strain srl3, hits give low values 1.03 | S. cerevisiae deletion strains, locus YLL001W, strain dnm1, hits give low values 0.988 | S. cerevisiae deletion strains, locus YLL026W, hits give low values 0.999 | S. cerevisiae deletion strains, locus YLL041C, strain sdh2, hits give low values 1.01 | S. cerevisiae deletion strains, locus YLR027C, strain aat2, hits give low values 1.02 | S. cerevisiae deletion strains, locus YLR221C, strain rsa3, hits give low values 0.974 | S. cerevisiae deletion strains, locus YLR258W, strain gsy2, hits give low values 1.03 | S. cerevisiae deletion strains, locus YLR262C, strain YPT6 (second series), hits give low values 1.01 | S. cerevisiae deletion strains, locus YLR320W, strain mms22, hits give low values 0.991 | S. cerevisiae deletion strains, locus YLR342W, strain FKS1, hits give low values 0.987 | S. cerevisiae deletion strains, locus YLR357W, strain rsc2, hits give low values 1.01 | S. cerevisiae deletion strains, locus YLR370C, strain arc18, hits give low values 0.978 | S. cerevisiae deletion strains, locus YLR384C, strain iki3, hits give low values 0.975 | S. cerevisiae deletion strains, locus YML120C, strain ndi1, hits give low values 0.984 | S. cerevisiae deletion strains, locus YMR058W, strain fet3, hits give low values 1.02 | S. cerevisiae deletion strains, locus YMR125W, strain sto1, hits give low values 1.03 | S. cerevisiae deletion strains, locus YMR129W, hits give low values 0.978 | S. cerevisiae deletion strains, locus YMR205C, strain PFK2, hits give low values 1 | S. cerevisiae deletion strains, locus YMR231W, strain pep5, hits give low values 1.02 | S. cerevisiae deletion strains, locus YNL071W, strain lat1, hits give low values 1.03 | S. cerevisiae deletion strains, locus YNL209W, strain ssb2, hits give low values 0.995 | S. cerevisiae deletion strains, locus YNL248C, strain rpa49, hits give low values 1.02 | S. cerevisiae deletion strains, locus YNL322C, strain KRE1 (second series), hits give low values 1.03 | S. cerevisiae deletion strains, locus YNR049C, strain mso1, hits give low values 0.986 | S. cerevisiae deletion strains, locus YOR001W, strain rrp6, hits give low values 0.951 | S. cerevisiae deletion strains, locus YOR070C, strain gyp1, hits give low values 0.988 | S. cerevisiae deletion strains, locus YOR080W, strain dia2, hits give low values 0.998 | S. cerevisiae deletion strains, locus YOR083W, strain WHI5, hits give low values 0.969 | S. cerevisiae deletion strains, locus YOR106W, strain vam3, hits give low values 1.08 | S. cerevisiae deletion strains, locus YOR265W, strain rbl2, hits give low values 0.969 | S. cerevisiae deletion strains, locus YOR270C, strain vph1, hits give low values 1.07 | S. cerevisiae deletion strains, locus YOR290C, strain snf2, hits give low values 1.03 | S. cerevisiae deletion strains, locus YPL051W, strain arl3, hits give low values 1.02 | S. cerevisiae deletion strains, locus YPL078C, strain atp4, hits give low values 1.03 | S. cerevisiae deletion strains, locus YPL106C, strain sse1, hits give low values 1.12 | S. cerevisiae deletion strains, locus YPL240C, strain hsp82, hits give low values 0.982

COC(=O)Cc1cc(OC)c(OC)cc1[N+](=O)[O-]
inactive: [3] 1.01 | [4] 0.998 | [1] 1.02 | [5] 1.01 | [6] 1.01 | [7] 0.953 | [8] 1.03 | [9] 1.07 | [2] 0.983 | [11] 1 | [12] 0.997 | [13] 0.978 | [14] 1.16 | [15] 0.991 | [16] 0.982 | [17] 1.15 | [18] 0.997 | [19] 1 | [20] 1 | [21] 1.01 | [22] 0.977 | [23] 1.01 | [24] 0.985 | [25] 0.977 | [26] 0.974 | [27] 1.01 | [28] 1.03 | [29] 0.972
active: [10] 1.1 [resistant]

COc1ccc([N+](=O)[O-])c(OC)c1C(N)=O
inactive: [3] 1.02 | [4] 1.03 | [1] 1.06 | [5] 1.06 | [6] 1.04 | [7] 0.995 | [8] 1.04 | [9] 1.11 | [10] 0.964 | [2] 1.02 | [11] 1.06 | [12] 1.02 | [14] 1.03 | [15] 0.997 | [16] 1.03 | [17] 0.989 | [18] 0.98 | [19] 1.02 | [20] 1.02 | [21] 1.04 | [22] 1.02 | [23] 1.01 | [24] 1.03 | [26] 1.01 | [27] 1.02 | [28] 1.12

COc1cc([N+](=O)[O-])c(OC)cc1SCC(=O)NNC(=O)c1cc(OC)c(OC)c(OC)c1
inactive: [3] 0.982 | [4] 1.01 | [1] 0.981 | [5] 0.968 | S. cerevisiae deletion strains, locus YDL134C, strain PPH21, hits give low values 0.991 | [6] 0.942 | [7] 0.941 | [8] 0.978 | S. cerevisiae deletion strains, locus YGR229C, strain SMI1, hits give low values 1.01 | [9] 0.963 | [10] 1.03 | [2] 1.01 | [11] 0.983 | [12] 1.01 | [13] 0.999 | [14] 0.974 | [15] 0.999 | [16] 0.946 | [17] 1.04 | [18] 1.01 | [19] 1.01 | [20] 0.987 | [21] 0.988 | [22] 0.937 | [23] 0.98 | [24] 0.999 | [25] 0.931 | [26] 1.01 | [27] 0.939 | [28] 0.904 | [29] 1.02
